“And” between values parts separate entries of the source, which are not always exact repeats. Equal entries are not always repeated. The panel holds about 83,000 compounds, 20% with a hit somewhere; the sample as a whole holds those more often.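 Growth was measured after 48 h exposure to one concentration of compound in 96-well plates. Values under 10 count as active.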 Unmarked numbers belong to inactive results. The source made the active and inactive calls.
Legend:
Experiment in all cases: NCI-60 one-dose screen, 48 h (100 = growth as untreated, 0 = no growth, -100 = all killed)
T-47D breast = conditions: 10 µM unless noted
BT-549 breast = conditions: 10 µM unless noted
MDA-MB-435 melanoma = conditions: 10 µM unless noted
SW-620 colon = conditions: 10 µM unless noted
MCF7 breast = system: MCF7 breast
HCT-116 colon = conditions: 10 µM unless noted
HCC-2998 colon = conditions: 10 µM unless noted
KM12 colon = conditions: 10 µM unless noted

SMILES | growth (T-47D breast) | growth (BT-549 breast) | growth (MDA-MB-435 melanoma) | growth (SW-620 colon) | growth (MCF7 breast; 10 µM unless noted) | growth (HCT-116 colon) | growth (HCC-2998 colon) | growth (KM12 colon) | growth (MCF7 breast; 10 µM) [%] | growth (MCF7 breast; 100 µM)
CN=C(N)N/N=C(\c1ccccc1)c1ccc(Br)cc1 | 39.3% | 21.5% | -60.8% (active) | 29.4% | 4.81% (active) | 8.58% (active) | -61.1% (active) | 9.22% (active) |  | 
CC(C)=C1C=C2CC[C@@H]3[C@](C)(CCC[C@@]3(C)C(=O)O)[C@H]2CC1 | 97.6% | 126% | 101% | 102% | 95.9% | 107% |  |  |  | 
CC(C)=CCCC(C)C1=C(O)C(=O)C(C)=CC1=O (stereo not drawn) | -66.9% (active) | 24.7% | 102% | -49.5% (active) |  | -85.2% (active) | 100% | 86.8% | 66.9 | -52.3% (active) and -33.3% (active)
OCCOSCCO | 110% | 110% | 109% | 105% | 97.7% | 102% | 111% |  |  | 
CCCCCCCCCCCC[n+]1ccccc1 (tested in a mixture with another compound) | 14.4% | -57.6% (active) | -74% (active) | 0.841% (active) | 2.79% (active) | -9.07% (active) | -47.7% (active) |  |  | 
CCc1oc2ccccc2c1C(=O)c1cc(Br)c(O)c(Br)c1 | 62.1% | 35.4% | -11.1% (active) | 61.4% | 69.2% | 73.5% | 85.9% | 77.5% |  | 
Cc1nc(Sc2nc3ccc([N+](=O)[O-])cc3s2)sc1C | 27% | -10.4% (active) | 29.6% | 11.5% | 1.58% (active) | 2.1% (active) | 71.3% | 36.6% |  | 
Cc1oc2c(C)c3oc(=O)cc(C)c3cc2c1CCl | 53.9% | 68.8% | 63.4% | 76.7% | 49% | 71.1% | 98.8% |  |  | 
CCCCCCCCCCCC[N+]1(CCCCCCCCCCCC)CCCC(C)C1 (stereo not drawn) | -78.6% (active) | -72.2% (active) | -58.7% (active) | -65.4% (active) | -88.9% (active) | -97.2% (active) | -96.6% (active) |  |  | 
COc1ccc(C(Cn2ccnc2)Sc2ccc(Cl)c(Cl)c2)cc1 (stereo not drawn) | 79.3% | 73.2% | 84.1% | 80.9% | 79.6% | 48.5% | 108% | 73.7% |  | 
NC(=S)N/N=C\c1nccc2c(N)cccc12 | 11% | 41% | 30.3% | 37.2% | 22.1% | 19.2% | 44.4% |  |  | 
C/C(=N\NC(=S)N1CC2CCC(CC2)C1)c1ccccn1 | 17.4% | 30.4% | 11.5% | 14.3% | 13.3% | 7.24% (active) | 29.3% | 9.58% (active) |  | 
NC1=C(Br)C(=O)c2ncccc2C1=O | 15.3% | -81.2% (active) | -96.2% (active) | -88.4% (active) | -57.2% (active) | -46.4% (active) | 26.9% |  |  | 
Cc1onc(-c2ccccc2)c1C(=O)N/N=C/c1cc(Cl)cc(Cl)c1O | 42% | 33.8% | 45.2% | 35.3% | 18.8% | 21% | 17.1% | 30.6% |  | 
Cc1c(O)ccc(SC#N)c1C | 94% | 104% | 105% | 103% | 116% | 88% | 96.5% |  |  | 
CC(O)C(O)C(O)C(O)C(O)C(=O)NNc1ccccc1 (stereo not drawn) | 76.4% | 105% | 86.4% | 75.6% | 88.1% | 87.6% | 95.1% |  |  | 
S=C=Nc1ccc(N2CCOCC2)cc1 | 74.3% | 97.1% | 92% | 103% | 79.3% | 86.6% | 99.3% | 103% |  | 
O=C(c1ccccc1)c1ccc(O)c2ncccc12 | 10.6% | 56.3% | 56.7% | 17.1% | 10.5% | 13.7% | 35.8% |  |  | 

SMILES | growth (T-47D breast) | growth (BT-549 breast) | growth (MDA-MB-435 melanoma) | growth (SW-620 colon) | growth (MCF7 breast; 10 µM unless noted) | growth (HCT-116 colon) | growth (HCC-2998 colon) | growth (KM12 colon) | growth (MCF7 breast; 10 µM) [%] | growth (MCF7 breast; 100 µM)
CN(C)c1ccc(/C=C/c2ccnc3ccccc23)cc1 | 43.1% | 20.2% | 2.49% (active) | 26.9% | 19.9% | 24.8% | 72.1% | 29.9% |  | 
NC(CS/C(Cl)=C/Cl)C(=O)O (stereo not drawn) | -7.75% (active) | 51% | 58.6% | 104% | 45.1% | 84.4% | 102% |  |  | 
Cc1cc(C)c([I+]c2c(C)cc(C)cc2C)c(C)c1 | 0.613% (active) | -86.4% (active) | -81.2% (active) | -40.1% (active) | -53.7% (active) | -87.1% (active) | -85.5% (active) |  |  | 
O=C1/C(=C/c2ccccc2)CCC/C1=C\c1ccccc1 | 82% | 80.5% | 13.2% | 22% | 30.7% | -79% (active) | 81.4% | 10.1% |  | 
CC(C)c1ccc(Nc2n[nH]c(=S)s2)cc1 | 85.6% | 96.2% | 97.1% | 110% | 101% | 101% | 91% |  |  | 
Cc1cccc2c(N)c3ccccc3nc12 | -2.75% (active) | 14% | -12.1% (active) | 0.0537% (active) | 5.35% (active) | 0.783% (active) | 2.09% (active) |  |  | 
CCOC(=O)C1(C)CCCC1N (stereo not drawn) | 105% | 116% | 103% | 106% | 104% | 111% | 115% | 98.5% |  | 
CCNc1nnnn1CC | 106% | 110% | 107% | 104% | 95.7% | 102% | 110% | 110% |  | 
Cc1cc(C)c(C#N)c(Sc2nc(C)c([N+](=O)[O-])c(C)c2C#N)n1 | 68.7% | 43.1% | 42.9% | 19.2% | 26.4% | 9.65% (active) | 100% | 60.8% |  | 
O=C(CCl)N(c1ccccc1)c1ccccc1 | 110% | 106% | 98% | 108% | 102% | 111% | 119% | 106% |  | 
CC1(C)N=c2cc3c(cc2N1c1ccc(Cl)cc1)=Nc1ccccc1N3c1ccc(Cl)cc1 | 25.1% | 44% | 77.9% | 53.5% | 28.9% | -41.3% (active) | 36.9% | 77% |  | 
Nc1ccc(Oc2ccccc2)c(Cl)c1 | 86.6% | 97.6% | 93.6% | 107% | 95.6% | 79.3% | 113% | 104% |  | 
Oc1ccc(Br)cc1Sc1cc(Br)ccc1O | 17.7% | 43.8% | 56.7% | 64.1% | 59.2% | 34.3% | 91.7% | 92.9% |  | 
CCCCOS(=O)(=O)c1ccccc1 | 106% | 103% | 95.8% | 110% | 102% | 108% | 117% |  |  | 
CSc1nc(C)c(C(=O)CCN2CCN(c3ccccn3)CC2)s1 | 66.7% | 113% | 104% | 100% | 61.2% | 105% | 106% | 106% |  | 
O=C(O)c1ccc2c(c1)C(=O)c1ccccc1C2=O | 99.7% | 107% | 102% | 97% | 97.7% | 106% | 104% | 98.9% |  | 
CCOC(=O)/C(=C\c1ccc2ccccc2c1)P(=O)(OCC)OCC | 32.4% | 39.8% | 24% | 2.35% (active) | 15.3% | 4.87% (active) | 13.6% | 39.2% |  | 
CC/C(=C(/CC)c1ccc(O)cc1)c1ccc(O)cc1 | 72.4% | 64.3% | -18.7% (active) | 44.6% | 26.2% | 29.3% | 70.2% | 44.1% |  | 
